In PubChem BioAssay AID1259324 (C. David Weaver Laboratory, Vanderbilt University, 2017):
Hit rate of the full screen: of about 34,000 compounds, fewer than 10 were called active.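 How the source made its calls: active means primary screen hit, no activity in plain HEK293 cells, and in GIRK2-only cells above 5% efficacy rising with concentration; inactive means the rest, including fluorescent compounds.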 These entries were drawn from the full list.

target: G protein-activated inward rectifier potassium channel 2 (Homo sapiens) (UniProt P48051); assay: GIRK2 activation atop partial GPCR stimulation – cell-based, HEK293, thallium flux, summary (AID 1259324); settings: HEK293 GIRK2/NPY4 cells, thallium flux fluorescence
Sequence (P48051 whole entry, looked up): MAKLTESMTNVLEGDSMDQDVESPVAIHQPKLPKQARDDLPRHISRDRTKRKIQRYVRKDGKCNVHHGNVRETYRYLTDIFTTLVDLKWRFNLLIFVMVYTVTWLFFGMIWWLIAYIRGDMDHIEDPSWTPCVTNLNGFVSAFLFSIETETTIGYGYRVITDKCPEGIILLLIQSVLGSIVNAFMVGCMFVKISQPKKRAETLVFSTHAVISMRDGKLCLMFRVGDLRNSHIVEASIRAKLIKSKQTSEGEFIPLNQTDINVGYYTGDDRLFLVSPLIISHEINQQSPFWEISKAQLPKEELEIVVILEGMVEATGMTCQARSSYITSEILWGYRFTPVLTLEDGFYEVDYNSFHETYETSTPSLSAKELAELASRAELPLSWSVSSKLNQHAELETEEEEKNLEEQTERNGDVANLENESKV

SMILES | outcome
COc1ccccc1CCNC(=O)Cc1csc(NC(=O)C2CCC(=O)N2)n1 (stereo not drawn) | inactive
COc1ccc(CCNC(=O)Nc2cc(N3CCCS3(=O)=O)ccc2C)cc1 | inactive
O=C(CCCS(=O)(=O)c1ccccc1)Nc1nc2c(F)cccc2s1 | inactive
Cn1c(=O)c2cc(C(=O)NC3CCCCCC3)sc2n(C)c1=O | inactive
O=C(C1CC=CCC1)N1CCN(CCn2ccnc2)CC1 (stereo not drawn) | inactive
COc1coc(C(=O)Nc2ccc(C(N)=O)cc2)cc1=O | inactive
Cc1ccc(-n2ccnc2N2CCN(C(=O)c3cccs3)CC2)cc1 | inactive
CCOc1ccc(-c2cc(=O)n(CC(=O)Nc3ccccc3F)cn2)cc1 | inactive
CCOc1ccc2ccccc2c1C(=O)N1CCN(c2ncnc3c2nnn3C)CC1 | inactive
O=C(c1cccs1)N1CCc2ccc(NS(=O)(=O)Cc3cccc(Cl)c3)cc21 | inactive
COC(=O)c1c2c(nc3c1c(-c1ccccc1)nn3C1CCS(=O)(=O)C1)CCC2 (stereo not drawn) | inactive
COc1ccc(NC(=O)N2CCN(c3cc(OC)nc(OC)n3)CC2)cc1 | inactive
CC(C)(C)C(=O)N1CCc2ccc(NS(=O)(=O)c3ccc(Cl)s3)cc21 | inactive
O=C(NCCC1=CCCCC1)C(=O)NCc1nc(-c2ccccc2)no1 | inactive
CCOc1ccc(NC(=O)NCCCn2nc(-c3ccncc3)ccc2=O)cc1 | inactive; active
O=C(Cc1cc(-c2ccc(F)cc2)on1)N1CCc2ccccc21 | inactive
COc1ccc(NC(=O)Cn2cc(OC)c(=O)cc2CSc2nccc(C)n2)cc1 | inactive
Cc1c(C(=O)NCc2ccccc2Cl)nnn1-c1ccc(F)cc1 | inactive
COc1ccc(Cl)cc1C(=O)NCCNc1cc(-n2ccnc2C)ncn1 | inactive
O=C(NCC(O)c1ccc(C(F)(F)F)cc1)C1(c2cccs2)CCCC1 (stereo not drawn) | inactive
Cc1cc(C(=O)Nc2nc(-c3cccs3)cs2)on1 | inactive; active
CCC(=O)Nc1ccc(SCC(=O)NCC2CCCO2)nn1 (stereo not drawn) | inactive
COc1ccccc1C1(CNC(=O)Cc2ccc(F)cc2)CCOCC1 | inactive
CCOC(=O)N1CCN(C(c2ccccc2F)c2sc3nc(CC)nn3c2O)CC1 (stereo not drawn) | inactive
Cc1cccc(NC(=O)c2cc(-c3ccco3)nc3c2c(C)nn3C2CCS(=O)(=O)C2)c1 (stereo not drawn) | inactive
O=C(Cc1ccc(-c2ccccc2)cc1)NCC1CCN(Cc2ccco2)CC1 | inactive
O=C(C1CCCCC1)N(CCN1CCOCC1)c1nc2c(Cl)cccc2s1 | inactive
COc1ccc(C)cc1S(=O)(=O)NCC(c1ccc(F)cc1)N1CCN(C)CC1 (stereo not drawn) | inactive
